The panel holds about 83,000 compounds, 20% with a hit somewhere; the sample as a whole holds those more often.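 Results are percent growth after 48 hours of single-concentration exposure. 100 means growth as in untreated cells, lower positive values show inhibition; negative values down to -100 show cell death.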 Active and inactive are the calls of the source. Rule for the calls: active = growth percent below 10; inactive = the rest.
How the values were obtained:
Assay in all cases: NCI-60 one-dose screen, 48 h (100 = growth as untreated, 0 = no growth, -100 = all killed)
Conditions in all cases: 10 µM unless noted
T-47D breast = test system: T-47D breast
BT-549 breast = test system: BT-549 breast
MDA-MB-435 melanoma = test system: MDA-MB-435 melanoma
SW-620 colon = test system: SW-620 colon
MCF7 breast = test system: MCF7 breast
HCT-116 colon = test system: HCT-116 colon
HCC-2998 colon = test system: HCC-2998 colon
KM12 colon = test system: KM12 colon

Measured: growth

O=C(NC1CCS(=O)(=O)C1)c1ccc(C(=O)c2ccccc2)cc1 (centres undefined)
inactive: T-47D breast 107% | BT-549 breast 121% | MDA-MB-435 melanoma 101% | SW-620 colon 95.8% | MCF7 breast 105% | HCT-116 colon 104% | HCC-2998 colon 103% | KM12 colon 125%

COc1ccc(-c2nc3sc4c(c3c(=O)[nH]2)CCCCCC4)cc1
active: MDA-MB-435 melanoma 2.83%
inactive: T-47D breast 64.2% | BT-549 breast 75.3% | SW-620 colon 29% | MCF7 breast 54.1% | HCT-116 colon 33.9% | HCC-2998 colon 80.9% | KM12 colon 34.8%

CC1CC=CCC1C1OCC(C)(C)CO1 (centres undefined)
inactive: T-47D breast 75.3% | BT-549 breast 99.9% | MDA-MB-435 melanoma 105% | SW-620 colon 102% | MCF7 breast 101% | HCT-116 colon 97.5% | HCC-2998 colon 113%

Nc1nc2c(c(=O)[nH]1)C1(C(=O)Nc3ccccc31)c1c(nc(N)[nH]c1=O)N2
inactive: T-47D breast 92.3% | BT-549 breast 102% | MDA-MB-435 melanoma 106% | SW-620 colon 97.3% | MCF7 breast 94.8% | HCT-116 colon 116% | HCC-2998 colon 114% | KM12 colon 101%

NC(=O)NC1(C(=O)O)CCCC1
inactive: T-47D breast 93.6% | BT-549 breast 111% | MDA-MB-435 melanoma 107% | SW-620 colon 109% | MCF7 breast 98.9% | HCT-116 colon 115% | HCC-2998 colon 108% | KM12 colon 107%

NS(=O)(=O)N(c1cc(C(F)(F)F)cc(C(F)(F)F)c1)C1CCN(Cc2ccc(C(F)(F)F)cc2)CC1
active: MDA-MB-435 melanoma -60.4% | MCF7 breast 9.31% | HCT-116 colon 2.21% | HCC-2998 colon 3.6%
inactive: T-47D breast 29.5% | BT-549 breast 37.4% | SW-620 colon 19.9% | KM12 colon 12.9%

COc1ccc(CCN2C(=O)CCC3=C2CCCC3=O)cc1OC
inactive: T-47D breast 104% | BT-549 breast 104% | MDA-MB-435 melanoma 103% | SW-620 colon 107% | MCF7 breast 92.6% | HCT-116 colon 100% | HCC-2998 colon 103%

O=C1/C(=C/c2ccccc2Cl)CCc2ccccc21
inactive: T-47D breast 105% | BT-549 breast 108% | MDA-MB-435 melanoma 95.4% | SW-620 colon 110% | MCF7 breast 87.9% | HCT-116 colon 99.5% | HCC-2998 colon 102% | KM12 colon 108%

CCCCOP(=O)(OCCCC)C(C(=O)OCC)C(CC(=O)OCC)C(=O)OCC (centres undefined)
inactive: T-47D breast 114% | BT-549 breast 114% | MDA-MB-435 melanoma 104% | SW-620 colon 106% | MCF7 breast 93.1% | HCT-116 colon 112% | HCC-2998 colon 109% | KM12 colon 111%

Clc1ccc2nc(CI)c(CI)nc2c1
inactive: T-47D breast 85.3% | BT-549 breast 73.1% | MDA-MB-435 melanoma 23.8% | SW-620 colon 25.1% | MCF7 breast 22.4% | HCT-116 colon 11% | HCC-2998 colon 100% | KM12 colon 101%

O[N+]1=CC=CCC1=S.On1ccccc1=S.[Zn]
active: T-47D breast -84.9% | BT-549 breast -84% | MDA-MB-435 melanoma -82.8% | SW-620 colon -77.2% | MCF7 breast -75.6% | HCT-116 colon -88.1% | HCC-2998 colon -76.3% | KM12 colon -88.3%

O=C(O)c1ccc(CNS(=O)(=O)c2ccc3ccccc3c2)cc1
inactive: T-47D breast 100% | BT-549 breast 104% | MDA-MB-435 melanoma 110% | SW-620 colon 99.8% | MCF7 breast 107% | HCT-116 colon 109% | HCC-2998 colon 271% | KM12 colon 101%

c1ccc(Nc2ccc(Nc3nc(-c4ccccc4)nc4ccccc34)cc2)cc1
inactive: T-47D breast 47.9% | BT-549 breast 93.8% | MDA-MB-435 melanoma 87.5% | SW-620 colon 75.7% | MCF7 breast 80.6% | HCT-116 colon 74.9% | HCC-2998 colon 89% | KM12 colon 36.4%

CC1CN(/N=C/c2ccc([N+](=O)[O-])o2)C(=N)O1 (centres undefined)
inactive: T-47D breast 117% | BT-549 breast 117% | MDA-MB-435 melanoma 100% | SW-620 colon 98.2% | MCF7 breast 84.8% | HCT-116 colon 95.6% | HCC-2998 colon 98.3% | KM12 colon 91.7%

CC(NNC(=S)N1CCCCCC1)c1ccc2ccccc2n1 (centres undefined)
inactive: T-47D breast 29.8% | BT-549 breast 66.6% | MDA-MB-435 melanoma 40.6% | SW-620 colon 36% | MCF7 breast 16.5% | HCT-116 colon 26.5% | HCC-2998 colon 36.6% | KM12 colon 34.9%

Cc1cc(C(=O)Nc2ccc3cc(CN4CCOCC4)ccc3n2)c(C)n1-c1ccccc1
active: T-47D breast -2.49% | BT-549 breast -1.74% | MDA-MB-435 melanoma 4.74% | MCF7 breast 7.41%
inactive: SW-620 colon 64.1% | HCT-116 colon 29.4% | HCC-2998 colon 50.8% | KM12 colon 11%

COc1ccc2c3c(ccc2c1)C(=O)/C(=C\O)CC3
inactive: T-47D breast 80.8% | BT-549 breast 105% | MDA-MB-435 melanoma 111% | SW-620 colon 105% | MCF7 breast 102% | HCT-116 colon 88.1% | HCC-2998 colon 104% | KM12 colon 99.5%

CCCCNCCCN(CCCC)CCCNCCCC
inactive: T-47D breast 105% | BT-549 breast 97.2% | MDA-MB-435 melanoma 94.3% | SW-620 colon 101% | MCF7 breast 95.8% | HCT-116 colon 90.9% | HCC-2998 colon 103% | KM12 colon 107%

CCOC(=O)C1C(=O)NC(C(=O)OCC)(C(=O)OCC)C1CC (centres undefined)
inactive: T-47D breast 109% | BT-549 breast 112% | MDA-MB-435 melanoma 115% | SW-620 colon 115% | MCF7 breast 104% | HCT-116 colon 110% | HCC-2998 colon 108% | KM12 colon 112%

O=C(N/N=C/c1cccc(O)c1)c1ccc(C(F)(F)F)nc1Nc1cccc(C(F)(F)F)c1
active: T-47D breast 5.41% | BT-549 breast 1.67% | SW-620 colon 7.06% | MCF7 breast 3.77% | HCT-116 colon -21.4% | KM12 colon 8.65%
inactive: MDA-MB-435 melanoma 51.2% | HCC-2998 colon 10.2%

O=C1/C(=C/c2ccc(F)cc2)Cc2ccccc21
inactive: T-47D breast 103% | BT-549 breast 89.6% | MDA-MB-435 melanoma 107% | SW-620 colon 104% | MCF7 breast 27.3% | HCT-116 colon 87.9% | HCC-2998 colon 89.9% | KM12 colon 106%

Nc1ccc2c(c1)Cc1cc(Cl)c(Cl)cc1-2
inactive: T-47D breast 85.3% | BT-549 breast 60.4% | MDA-MB-435 melanoma 28.1% | SW-620 colon 38.1% | MCF7 breast 30% | HCT-116 colon 49.5% | HCC-2998 colon 66.4% | KM12 colon 52.2%

CNc1nc(NC2CCCC2)nc(Sc2ccc(OC)cc2)n1
active: BT-549 breast 7.66% [100 µM] | MDA-MB-435 melanoma 0.45% [100 µM] | HCT-116 colon 0.657% [100 µM] | KM12 colon 1.94% [100 µM]
inactive: T-47D breast 27.3% [100 µM] | SW-620 colon 21% [100 µM] | MCF7 breast 30.9% [100 µM] | HCC-2998 colon 38% [100 µM]

CCCCCCCCN(CCO)CCCCCCCC
inactive: T-47D breast 97.6% | BT-549 breast 106% | MDA-MB-435 melanoma 108% | SW-620 colon 101% | MCF7 breast 93.5% | HCT-116 colon 104% | HCC-2998 colon 114% | KM12 colon 110%

Cc1ccc2nc(-c3ccc(N(C)C)c(Br)c3)cn2c1
inactive: T-47D breast 109% | BT-549 breast 71.4% | MDA-MB-435 melanoma 63.4% | SW-620 colon 100% | MCF7 breast 76.8% | HCT-116 colon 33% | HCC-2998 colon 100% | KM12 colon 95.4%

N#CSCC1CC(O)(c2ccccc2)C(c2ccccc2)C(c2ccc(Cl)cc2)O1 (centres undefined)
active: T-47D breast -35.3% | BT-549 breast -57.8% | MDA-MB-435 melanoma -65.2% | SW-620 colon -76.2% | MCF7 breast -51.5% | HCT-116 colon -92.9% | HCC-2998 colon -86.2% | KM12 colon -96%

CCOC(=O)/C=C1/SC(=Nc2ccc(C#N)cc2)N(Cc2ccco2)C1=O
inactive: T-47D breast 12.1% | BT-549 breast 44.8% | MDA-MB-435 melanoma 50.5% | SW-620 colon 12% | MCF7 breast 12.6% | HCC-2998 colon 64.7% | KM12 colon 60.9%
active: HCT-116 colon -61.6%

CSc1nc2nc3c(nc2c(=O)n1C)C(=O)c1ccccc1C3=O
active: T-47D breast -45.3% | BT-549 breast -94.8% | MDA-MB-435 melanoma -83.6% | SW-620 colon -55.7% | MCF7 breast -62.2% | HCT-116 colon -37.6% | HCC-2998 colon -70.1% | KM12 colon -64.2%

COc1cnc2c(c1)C(=O)c1c-2n(CCCN2CCC(O)CC2)c(=O)c2cc(F)ccc12
inactive: HCC-2998 colon 13.5%
active: T-47D breast -4.28% | BT-549 breast 0.525% | MDA-MB-435 melanoma 8.13% | SW-620 colon 6.58% | MCF7 breast 0.145% | HCT-116 colon -71.7% | KM12 colon -6.17%

CC(=O)Nc1cc(C(c2ccccc2)c2ccccc2)cc(C(c2ccccc2)c2ccccc2)c1C
inactive: T-47D breast 24.9% | BT-549 breast 55.5% | MDA-MB-435 melanoma 63.9% | SW-620 colon 52% | MCF7 breast 41.3% | HCC-2998 colon 64.9% | KM12 colon 50.5%
active: HCT-116 colon 8.02%

Nc1ccc2c(c1)C(=O)c1cc(Cl)c(Cl)cc1-2
inactive: T-47D breast 91% | BT-549 breast 85.2% | MDA-MB-435 melanoma 102% | SW-620 colon 101% | MCF7 breast 69.2% | HCT-116 colon 93.5% | HCC-2998 colon 98% | KM12 colon 92.8%

COc1ccc2c(=O)c(OC)c(-c3cc(OC)c(OC)c(OC)c3)oc2c1
inactive: T-47D breast 76.1% | BT-549 breast 117% | MDA-MB-435 melanoma 105% | SW-620 colon 92.2% | MCF7 breast 88% | HCT-116 colon 87.2% | HCC-2998 colon 82.5% | KM12 colon 97.8%

Reference: PubChem BioAssay (NCI)
